According to PubChem BioAssay (NCI):
This is part of a sample that, as a whole, favours compounds with a hit. Of some 83,000 tested, about 20% had one in any assay.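 The test compound was applied at a single concentration to cells in 96-well plates for 48 hours, and percent growth was recorded.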 Calls of active or inactive are those of the source. Rule for the calls: active = growth percent below 10; inactive = the rest.

Tests used:
Assay in all cases: NCI-60 one-dose screen, 48 h (100 = growth as untreated, 0 = no growth, -100 = all killed)
Conditions in all cases: 10 µM unless noted
NCI-H23 lung = tested on: NCI-H23 lung
NCI-H226 lung = tested on: NCI-H226 lung
NCI-H322M lung = tested on: NCI-H322M lung
HOP-62 NSCLC = tested on: HOP-62 NSCLC
NCI-H460 lung = tested on: NCI-H460 lung
HOP-92 NSCLC = tested on: HOP-92 NSCLC
NCI-H522 lung = tested on: NCI-H522 lung
A549/ATCC NSCLC = tested on: A549/ATCC NSCLC
786-0 renal = tested on: 786-0 renal
COLO 205 colon = tested on: COLO 205 colon
K-562 leukemia = tested on: K-562 leukemia
MALME-3M melanoma = tested on: MALME-3M melanoma
MDA-MB-231 breast = tested on: MDA-MB-231 breast
RXF 393 renal = tested on: RXF 393 renal
SF-268 CNS = tested on: SF-268 CNS
SF-295 CNS = tested on: SF-295 CNS
SF-539 CNS = tested on: SF-539 CNS
UACC-257 melanoma = tested on: UACC-257 melanoma
M14 melanoma = tested on: M14 melanoma
DU-145 prostate = tested on: DU-145 prostate

Measured: growth

O=C(Nc1cccc(Cl)c1)Nc1cc(C(F)(F)F)ccc1Cl
active: NCI-H23 lung -12.3% | NCI-H460 lung -34.6% | HOP-92 NSCLC -20.3% | NCI-H522 lung -26.9% | 786-0 renal 8.47% | COLO 205 colon -28.2% | MALME-3M melanoma 5.85% | SF-295 CNS -1.4%
inactive: NCI-H226 lung 20.8% | NCI-H322M lung 30.8% | HOP-62 NSCLC 41.3% | A549/ATCC NSCLC 11.3% | K-562 leukemia 16.4% | MDA-MB-231 breast 25.5% | RXF 393 renal 40.7% | SF-268 CNS 41.8% | SF-539 CNS 43.5% | UACC-257 melanoma 19.6% | M14 melanoma 18.2%

Oc1ccc(CCCCCCc2ccc(O)cc2)cc1
inactive: NCI-H23 lung 59.5% | NCI-H226 lung 101% | NCI-H322M lung 92% | HOP-62 NSCLC 80.6% | NCI-H460 lung 46.4% | HOP-92 NSCLC 64% | NCI-H522 lung 56.6% | A549/ATCC NSCLC 47.6% | 786-0 renal 14.2% | COLO 205 colon 103% | K-562 leukemia 102% | MALME-3M melanoma 92.8% | MDA-MB-231 breast 65.3% | RXF 393 renal 60.4% | SF-268 CNS 65.2% | SF-295 CNS 65.1% | SF-539 CNS 42% | UACC-257 melanoma 91.4% | M14 melanoma 41.8%

O=C(NCCNC(=O)c1cc(S(=O)(=O)NCCc2ccccc2)c(O)c(O)c1O)c1cc(S(=O)(=O)NCCc2ccccc2)c(O)c(O)c1O
inactive: NCI-H23 lung 38.9% | NCI-H226 lung 49.5% | NCI-H322M lung 39.5% | HOP-62 NSCLC 34.6% | NCI-H460 lung 32.1% | HOP-92 NSCLC 73.9% | NCI-H522 lung 41.6% | A549/ATCC NSCLC 45.8% | 786-0 renal 53.4% | COLO 205 colon 104% | DU-145 prostate 77.1% | MALME-3M melanoma 94.3% | MDA-MB-231 breast 59.9% | RXF 393 renal 78.1% | SF-268 CNS 45.9% | SF-539 CNS 20.3% | UACC-257 melanoma 86.1% | M14 melanoma 44.4%

CCCCOc1ncnc2nc[nH]c12
inactive: NCI-H23 lung 100% | NCI-H226 lung 94.2% | NCI-H322M lung 101% | HOP-62 NSCLC 96.1% | NCI-H460 lung 113% | HOP-92 NSCLC 101% | NCI-H522 lung 100% | A549/ATCC NSCLC 99.3% | 786-0 renal 97.1% | COLO 205 colon 110% | K-562 leukemia 95.4% | MALME-3M melanoma 103% | MDA-MB-231 breast 115% | RXF 393 renal 97.7% | SF-295 CNS 110% | SF-539 CNS 102% | UACC-257 melanoma 101% | M14 melanoma 106%

O=C(/C=C/c1cc([N+](=O)[O-])ccc1Cl)c1ccccc1
inactive: NCI-H23 lung 87.6% | NCI-H226 lung 86.5% | NCI-H322M lung 88.1% | HOP-62 NSCLC 103% | NCI-H460 lung 97.6% | HOP-92 NSCLC 73.7% | NCI-H522 lung 82.9% | A549/ATCC NSCLC 91.5% | 786-0 renal 78.4% | COLO 205 colon 109% | K-562 leukemia 24.4% | MALME-3M melanoma 102% | MDA-MB-231 breast 85.9% | RXF 393 renal 97.8% | SF-268 CNS 94.8% | SF-295 CNS 95.9% | SF-539 CNS 107% | UACC-257 melanoma 104% | M14 melanoma 94.1%

CCCCCCCCCC1=NC(C)(C)CN1C(C)(C)CO
inactive: NCI-H23 lung 89.1% | NCI-H226 lung 105% | NCI-H322M lung 89.4% | HOP-62 NSCLC 100% | NCI-H460 lung 105% | HOP-92 NSCLC 91% | NCI-H522 lung 80.9% | A549/ATCC NSCLC 99.6% | 786-0 renal 100% | COLO 205 colon 184% | MALME-3M melanoma 106% | MDA-MB-231 breast 88.1% | RXF 393 renal 167% | SF-268 CNS 94% | SF-295 CNS 122% | SF-539 CNS 87.3% | UACC-257 melanoma 121% | M14 melanoma 113%
active: K-562 leukemia -25.3%

O=C(CSc1ccc(Cl)cc1)Nc1ccc(-c2nc3ccccc3s2)c(Cl)c1
inactive: NCI-H23 lung 20.9% | NCI-H226 lung 77.4% | NCI-H322M lung 87.7% | HOP-62 NSCLC 75.3% | NCI-H460 lung 41.5% | NCI-H522 lung 28.2% | A549/ATCC NSCLC 48.8% | 786-0 renal 48.9% | COLO 205 colon 76.2% | K-562 leukemia 34.3% | MALME-3M melanoma 108% | MDA-MB-231 breast 93.8% | RXF 393 renal 78.7% | SF-295 CNS 22.3% | SF-539 CNS 93.1% | UACC-257 melanoma 84.5% | M14 melanoma 75.4%
active: HOP-92 NSCLC 6.61%

COc1cc2c(cc1OCCCOc1cc3c(cc1OC)C(=O)N1CCC[C@H]1C=N3)C=CC(C)(C)O2
inactive: NCI-H23 lung 107% | NCI-H226 lung 82.7% | NCI-H322M lung 133% | HOP-62 NSCLC 101% | NCI-H460 lung 108% | HOP-92 NSCLC 66.3% | NCI-H522 lung 83.7% | A549/ATCC NSCLC 99.3% | 786-0 renal 102% | COLO 205 colon 103% | K-562 leukemia 71.2% | MALME-3M melanoma 152% | MDA-MB-231 breast 88.6% | RXF 393 renal 94.8% | SF-268 CNS 91.2% | SF-295 CNS 123% | SF-539 CNS 126% | UACC-257 melanoma 83.9% | M14 melanoma 111%
